Screening data as filed in PubChem.
Pf growth 48h: Primary qHTS for delayed death inhibitors of the malarial parasite plastid, 48 hour incubation; P. falciparum luciferase growth in erythrocytes, 48 h; Potency, µM (highest dose often 28.7 µM), for the others: at the highest dose activity change, negative = inhibition, most hits filed as inhibitors; actives 5.9% (n = 310,000); AID 504832, 2011; active = well fitted inhibition curve with a large enough effect; inconclusive = small, poorly fitted or top-dose-only effect, or another doubt; inactive = no such curve, though single readings can be large or run the other way; also: potency is read from the fitted curve at half-maximal effect; % is scaled to controls: 0 for no effect and ±100 for the full control effect
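Erythrocytes infected with P. falciparum carrying an integrated firefly luciferase reporter (2% hematocrit, 0.1% parasitemia final) were exposed to compounds in RPMI 1640 with 0.5% Albumax at 37 C, 5% CO2. Growth inhibition was scored as reduced luminescence.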
SARS PLpro yeast: qHTS of Yeast-based Assay for SARS-CoV PLP; Potency, µM (highest dose often 32.9 µM), for inactives: top-dose activity, positive = growth rescue, hits mostly activators; actives 0.19% (n = 330,000); AID 485353, 2010; S. cerevisiae expressing SARS-CoV PLpro, growth rescue; also: potency is read from the fitted curve at half-maximal effect; 0% is about no effect; nearly all actives have a fitted effect of over 55% in size
Cycloheximide cs: Cycloheximide Counterscreen for Small Molecule Inhibitors of Shiga Toxin; cell reporter, cycloheximide protein synthesis inhibition counterscreen; max response, %; actives 12% (n = 300,000); in the data active = max response mostly above about 13%, no sharp cut-off; inactive = mostly below about 14%; also: read at 38.3 µM for the half of the compounds with a filed dose; 0% is about no effect
NS1 function inh: qHTS Assay for Inhibitors of Influenza NS1 Protein Function. Potency, µM (series often up to 46.1 µM), for the others: at the highest dose activity, positive = more growth. actives 0.4% (n = 270,000); also: potency is read from the fitted curve at half-maximal effect; actives are rising curves; nearly all actives have a fitted effect of over 50% in size
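Growth recovery, yeast-based: influenza A NS1 expressed in S. cerevisiae causes slow growth, and suppressors are detected by OD600. The parent strain without NS1 is used as positive control.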
Shiga toxin inh: A qHTS for Small Molecule Inhibitors of Shiga Toxin. Vero cells, Shiga toxin protein synthesis inhibition reporter. AID 2315, 2010. inhibition, % at 38.7 µM. actives 9.2% (n = 290,000); in the data active = inhibition mostly above about 28%, no sharp cut-off; inactive = mostly below about 43%; also: 0% is about no effect
Pf growth 96h: Primary qHTS for delayed death inhibitors of the malarial parasite plastid, 96 hour incubation; Potency, µM (titrated, usually from 28.7 µM), for inactives: at the top dose activity change, negative = inhibition, most hits filed as inhibitors; actives 6.9% (n = 320,000); P. falciparum luciferase reporter growth, 96 h; AID 504834, 2011; active = well fitted inhibition curve with a large enough effect; inconclusive = small, poorly fitted or top-dose-only effect, or another doubt; inactive = no such curve, though single readings can be large or run the other way; also: potency is read from the fitted curve at half-maximal effect; % is scaled to controls: 0 for no effect and ±100 for the full control effect
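Cell-based qHTS: luciferase-tagged P. falciparum in erythrocytes (2% hematocrit, 0.05% parasitemia final) incubated with compounds for 96 hours, 37 C, 5% CO2; luciferase detection reagent then added and luminescence measured.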
* = called active by the depositor; u = inconclusive; x = no result given; [ ] = another dose, or the depositor's remark. Shown are actives, neighbours in structure and some others; about 21% of the full set was active somewhere. Unless noted, calls follow the shape of the full dose curve.

SMILES	Pf growth 48h	SARS PLpro yeast	Cycloheximide cs	NS1 function inh	Shiga toxin inh	Pf growth 96h
O=C(CSc1nnc2ccccn12)Nc1ccc2c(c1)OCO2	31%	0%	18*	x	31	38%
CCOC(=O)C1=C(CC)Nc2ccccc2N=C1NC(=O)c1ccc(S(=O)(=O)N2CCOCC2)cc1	u	0%	-3	x	-6	15µM*
O=C(C(=O)N1CCOCC1)c1cn(CCCOc2ccccc2)c2ccccc12	-3%	1%	-1	-3%	20	20%
CC1=CC(C)(C)N(C(=O)CSc2nnc(-c3ccc(C)cc3)o2)c2ccc(C)cc21	x	-25%	11	-5%	-9	9.3µM*
Cc1ccccc1-c1nnc(Cc2ccccc2)o1	124%	-1%	41*	-14%	138*	-20%
Cn1c(SCc2ccccc2F)nc2cccnc21	84%	6%	28*	-32%	117*	6%
CCOc1ccc(CN(C(=O)c2ccco2)C2CCS(=O)(=O)C2)cc1 (stereo not given)	10%	2%	-5	5%	-2	2%
Cc1ccc(OCCNC(=O)CCC(=O)N2CCOCC2)cc1	54%	9%	x	x	x	35%
CCc1ccc(OC(C)C(=O)Nc2ccc(S(=O)(=O)Nc3nccs3)cc2)cc1 (stereo not given)	12%	-1%	-4	u	24	u
COCCNC(=O)C(c1ccc(C)cc1)N(C(=O)CCC(=O)Nc1ccccn1)c1ccc(F)cc1 (stereo not given)	0%	-1%	-5	-1%	10	-14%
N#CCC(=O)Nc1ncc(Cc2ccccc2Cl)s1	u	-2%	16	x	-13	51%[1.15 µM]
O=C(Nc1cccc(S(=O)(=O)N2CCCCC2)c1)c1ccco1	u	-1%	x	x	x	u
CCCCC(=O)N1CCN(c2nc(-c3ccc(F)cc3)cs2)CC1	9%	0%	7	u	10	u
CCOc1ccc2nc(NC(=O)CSC3=NCCS3)sc2c1	u	16%	25	-4%	44	x
CC(C)c1ccc(Oc2cccc(C(=O)/C(C#N)=C/N(C)C)c2)cc1	x	-10%	-3	-61%	3	20%
O=C(CSc1ccccc1)OCC(=O)N1CCN(C(=O)c2ccco2)CC1	u	-4%	x	x	x	21%
CSc1nc2ccc(NC(=O)c3cc4ccccc4o3)cc2s1	66%	-11%	30*	4%	70*	-53%
O=C(NCCc1ccccc1)C1CCC(CNS(=O)(=O)c2ccc(F)cc2)CC1 (stereo not given)	11%	4%	16*	-3%	16	u
O=C(Nc1ccc(-c2cn3c(n2)SCC3)cc1)c1ccco1	62%	-1%	40*	4%	65*	110%
CCOC(=O)NC(=O)CSc1nnc(C2CC2)n1Cc1ccco1	15%	1%	-1	x	-5	9%
CCOc1cc(C=O)ccc1OCCSc1ccc(C)cc1	-14%	-18%	23	-31%	26	10%
C=CCc1ccccc1Oc1cc(F)nc(N)n1	0%	-2%	-1	-23%	-11	245%
COc1ccc(C2/C=C\CN(C(=O)C3CC3)C(C)C(=O)N2Cc2ccc(F)cc2)cc1 (stereo not given)	x	x	6	x	-5	x
COc1ccc(CNC(=O)CSc2nc3ccc(C)cc3[nH]2)cc1	33%	0%	26*	-1%	30	17%
COC(=O)c1ccc(C)c(NC(=O)c2ccc(CN3CCc4ccccc4C3)cc2)c1	-7%	-1%	0	1%	-8	9.3µM*
O=C(c1ccco1)N1CCN(C(=O)c2cc3sccc3n2Cc2ccccc2)CC1	12µM*	10%	-4	-1%	-17	-14%
COc1ccccc1C1CC(c2cccs2)=Nc2ccccc2S1 (stereo not given)	x	-4%	70*	-15%	97*	10µM*
COc1cc(/C=C(\C#N)c2ccccn2)ccc1OCc1ccccc1Cl	1.9µM*	5%	10	11%	2	2.3µM*
